Not all results are given here.
aSyn UTR act: Activators via SNCA 5'UTR binding, MLPCN. alpha-synuclein 5'UTR reporter, activators screen. activity score, % (tested at 7.5 µM), hits read low. 300,000 tested, 7.1% active. AID 1814, 2009; in the data active means activity score below about -60%
* marks the source's active call; other numbers are inactive results.

SMILES	aSyn UTR act
O=[N+]([O-])c1cc(-c2ccc(/C=N/c3nc4ccccn4c3-c3ccco3)o2)ccc1Cl	-74*
COc1ccc(/C=N/NC(=O)c2cccnc2)cc1COc1ccc(NC(C)=O)cc1	-84*
COc1ccc(/C(C)=N/Nc2nncc3ccccc23)cc1	-113*
O=C1C2C3C=CC(CC3)C2C(=O)N1/N=C/c1c[nH]c2ccccc12 (stereo unspecified)	-92*
O=C(O)c1ccc(N/N=C/c2ccc3nccnc3c2)cc1	94
Cc1cccc(/C=N/c2sc3c(c2C#N)CCN(Cc2ccccc2)C3)c1O	-74*
CCCc1ccc(C(=O)NNc2ccccc2F)cc1	-110*
COc1cc(/C=N/NC(=O)c2nnn(-c3nonc3N)c2C(C)C)ccc1OCc1ccc(F)cc1	-143*
Nc1nonc1-n1nnc(C(=O)N/N=C/c2ccc(OCc3ccc(F)cc3)cc2)c1COc1ccccc1	-122*
O=C(COc1ccccc1)Nc1ccccc1F	-140*
C/C(=N\NC(=O)C(C)Oc1ccc([N+](=O)[O-])cc1)c1ccccn1 (stereo unspecified)	72
COc1cc(SC)ccc1C(=O)Nc1ncc(C)s1	98
CC(=O)c1cccc(OCc2cc(C(=O)N(C)CCC3CCOCC3)no2)c1	-86*
CCOc1ccc(NC(=O)N2CCC(c3ccc(C)cc3)C2)cc1 (stereo unspecified)	-67*
COc1cccc(-c2cc(C(=O)Nc3ccccc3SC)no2)c1	-141*
CCN(CC)c1ccc(/C=N/NC(=O)c2cnccn2)cc1	-85*
Brc1cccc(-c2n[nH]c(-c3ccccc3)n2)c1	-77*
O=C(c1ccccc1)c1cc([N+](=O)[O-])ccc1N1CCOCC1	101
CC(=O)n1cc(N(C(=O)CCl)c2ccc(Cl)cc2)c2ccccc21	103
CC(C)(C)C(=O)N/C(N)=N/c1nc2ccccc2o1	-63*
O=C(CCC1CCCCC1)Nc1ccccc1O	-163*
CCCc1cc(C(=O)Nc2cccc(C(C)=O)c2)no1	-80*
COc1ccc(C)cc1NC(=O)Nc1ccc(C(=O)N2CCCC2)cc1	-64*
Cc1cccc(OCC(=O)Nc2sc3c(c2C#N)CCC3)c1	-100*
O=c1c2c(nc3cc(-c4ccc(Cl)cc4)[nH]n13)CCS2	-132*
SMILES	aSyn UTR act
O=C(c1ccc(F)cc1)c1cc2ccc(O)cc2oc1=O	-62*
Cc1ccc2nc(N3C(=O)C(O)=C(C(=O)c4cc5ccccc5o4)C3c3cccs3)sc2c1 (stereo unspecified)	-85*
Cc1cc(/C(N)=N/OC(=O)Nc2ccc(Cl)cc2)no1	-92*
CC(C)c1ccc2[nH]c(O)c(N=NC(=O)c3cccc(S(=O)(=O)Nc4ccc(Cl)cc4)c3)c2c1	79
O=C(Nc1ccc(NC(=O)C2CCCCC2)nc1)c1ccccn1	-108*
N/C(=N\OC(=O)C1CCCCC1)c1ccc(Cl)cc1	-138*
C/C(=N\NC(=O)c1c[nH]c2ccccc12)c1ccco1	-174*
Clc1ccc2nc(-c3ccc(Cl)nc3)[nH]c2c1	-293*
CCn1nnc(NC(=O)c2sc3ccccc3c2Cl)n1	-82*
O=C(Nc1ccc(-c2noc(-c3ccccc3F)n2)cc1)c1cccs1	-77*
O=C(COc1ccccc1Cl)N1CCc2ccccc21	-135*
Cc1ccc2nc(-c3ccc(SCC(=O)Nc4nnc(C)s4)nc3)[nH]c2c1	-94*
O=C(Nc1ccc2nc(-c3cccnc3)[nH]c2c1)C1CCCCC1	-72*
COc1ccc(-n2nc([N+](=O)[O-])c(=NCc3ccc4c(c3)OCO4)n2O)cc1	-109*
Cc1cccc(OCC2=NS(=O)(=O)c3ccccc3N2)c1	-93*
CCCCN(C)C(=O)c1cc2cc3ccc(OC)cc3nc2o1	-114*
Cc1cccc(C)c1OCc1cc(C(=O)N2CCC(C3CCCCC3)C2)no1 (stereo unspecified)	-159*
O=C(/C=C/Nc1ccc([N+](=O)[O-])cc1)c1ccc(Br)cc1	-74*
COc1ccc(N=Cc2c(O)c3ccccc3n2C(C)=O)cc1	-132*
CC1(C(=O)OCC(=O)Nc2ccccc2)CC1(Cl)Cl (stereo unspecified)	-69*
O=C(/C=C/Nc1ccc(Br)cc1F)c1ccco1	57
COC(=O)c1ccc(NS(=O)(=O)NC(=O)c2cn(C)c3ccccc23)cc1	-84*
Cc1cccc(NC(=O)C2C3CCCCC32)c1 (stereo unspecified)	-117*
CC1CCN(CCc2nc3cc(NC(=O)Nc4ccccc4)ccc3n2C)CC1	-84*
COc1ccc(OC)c(/C=N/N(C)c2ccccc2)c1	-187*
SMILES	aSyn UTR act
CN1C(=O)NC(c2cccc(O)c2)C(C(=O)c2cccs2)C1(O)C(F)(F)F (stereo unspecified)	-139*
Cc1cccc2c1cnn2C(=O)Nc1cc(F)ccc1F	-178*
c1nc(Nc2ccc(N3CCOCC3)cc2)c2ccsc2n1	-63*
CCOC(=O)Nc1nnc(-c2cccc(OC)c2)s1	-83*
Cc1cc2n(n1)SC(Nc1cccc3ccccc13)N2 (stereo unspecified)	-94*
Cn1c(CNc2ccccc2)nc2ccccc21	-113*
CC(C)(C)c1ccc(-c2nc(C#N)c(NCc3ccncc3)o2)cc1	-107*
COc1ccc(NC(=S)Nc2ncccc2C)cc1OC	-107*
S=C(Nc1ccc2nsnc2c1)N1CCCCCC1	-148*
COc1cccc2cc(C(=O)Nc3ccccc3C)/c(=N/O)oc12	-114*
Cc1ccc(C(=O)NC(=S)Nc2cc(-c3nc4ccccc4s3)ccc2C)cc1	-95*
O=C(CSc1ccc(Cl)cc1)Nc1cc(-c2nc3ncccc3o2)ccc1Cl	-74*
CN(C)CCCN(C(=O)c1ccc2c(c1)CCCC2)c1nc2ccc(Cl)cc2s1	-70*
COC(=O)c1nn(-c2ccc3c(c2)OCO3)cc1O	-86*
O=C(N/N=C/c1ccc(OC(=O)c2ccccc2Cl)cc1)c1ccccn1	-112*
O=C(N=Nc1c(O)[nH]c2ccc(Br)cc12)c1cc(-c2cccs2)nc2ccccc12	81
Cc1cc(C)n2cc(CSc3nc4ccccc4s3)nc2n1	-107*
COc1ccc(NCc2ccc(OC)c(OC)c2)cc1	-105*
CCN(C(=O)CSc1cc(C)c2cccc(C)c2n1)C1CCS(=O)(=O)C1 (stereo unspecified)	-80*
CSc1ccc(CC(=O)N2CCC(n3nccc3NC(=O)C3CC3)CC2)cc1	-116*
Clc1ccc(-n2nnc(-c3nccs3)n2)cc1Cl	-92*
Cc1ccc(C)c2nc3sc(C(=O)N4CCOCC4)c(N)c3cc12	-129*
O=C(C[n+]1cc(-c2ccc(F)cc2)n2c1CCC2)Nc1nc(-c2ccc(F)cc2)cs1	-63*
Nc1nc(-c2ccc(-c3ccccc3)cc2)cs1	-186*
COc1cc(C)c(C(=O)CC(=O)c2c(C)cc(OC)cc2C)c(C)c1	72
SMILES	aSyn UTR act
CCC1CCc2c(sc(NC(=O)c3ccco3)c2C(N)=O)C1 (stereo unspecified)	-246*
CCOC(=O)c1sc(NC(=O)c2sccc2C)cc1C	-82*
O=C1/C(=C/c2ccncc2)CCC/C1=C\c1ccncc1	-101*
CCOc1ccc(NC(=O)c2[nH]c(C)c(C(C)=O)c2C)cc1	-76*
COc1ccccc1NC(=O)C(=O)N/N=C/c1ccc([N+](=O)[O-])s1	-138*
O=C(c1ccco1)N1CCN(c2nc3ccsc3c(=O)s2)CC1	-98*
Cn1c(SCc2c(Cl)cccc2Cl)nnc1-c1cccs1	-62*
CC(=O)Nc1ccc(/C=C/c2nc3ccccc3[nH]c2=O)cc1	-83*
Cc1cc(Cl)c2oc(C(=O)N(C)Cc3ccon3)c(C)c2c1	-104*
CCCC(=O)Nc1ccc(NC(=O)c2ccco2)cn1	-93*
CSc1ccc(C2N=C(c3ccccc3)NO2)cc1 (stereo unspecified)	-128*
O=C(N/N=C/c1ccc([N+](=O)[O-])s1)c1ccncc1	-64*
O=C(NNC(=O)c1ccccc1O)c1ccc(Cl)cc1	-81*
O=c1[nH]c2ccccc2n1CCCSc1cnc2ccccc2n1	-64*
Cc1ccc(N2CN=C3SCC(=O)N3C2)cc1C	-121*

Assay outcomes (PubChem BioAssay)
